In the library only some 3.9% were active in any assay of this set; here they are far more common.
FBA Mtb inh – Mtb FBA enzyme inhibitors, primary screen, biochemical, fluorescence, strain H37Rv. Fructose-bisphosphate aldolase (Mycobacterium tuberculosis (strain ATCC 25618 / H37Rv)), …. hit rate 2.3% among 360,000. inhibition, % at 1 µM. purified M. tuberculosis FBA, fluorescence read-out
Target sequence (P9WQA3 whole entry, looked up): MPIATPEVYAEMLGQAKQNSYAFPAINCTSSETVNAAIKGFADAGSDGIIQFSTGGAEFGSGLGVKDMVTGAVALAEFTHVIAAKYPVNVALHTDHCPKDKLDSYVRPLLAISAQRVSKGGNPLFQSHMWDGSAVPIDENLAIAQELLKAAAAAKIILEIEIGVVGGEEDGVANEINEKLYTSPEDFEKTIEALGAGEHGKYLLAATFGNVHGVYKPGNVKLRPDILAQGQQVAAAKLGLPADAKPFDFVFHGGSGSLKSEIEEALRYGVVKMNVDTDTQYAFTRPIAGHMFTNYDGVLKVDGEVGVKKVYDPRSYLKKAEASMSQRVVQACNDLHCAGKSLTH
GDH-TPI counter-1 – GDH-TPI coupling enzyme inhibitors, primary screen, artefact control for M. tuberculosis FBA inhibitor project, biochemical, absorbance, full deck. GDH-TPI coupled enzyme counterscreen, NADH absorbance. inhibition, % at 4.8 µM. hit rate 1.2% among 360,000. AID 588335, 2011; in the data active = inhibition above about 30%
BH1578 lux ind – inducers of Vibrio cholerae quorum light production without autoinducers, primary screen, BH1578 luxS cqsA deficient, single point | V. cholerae BH1578 lux reporter, luminescence, 6 h | activation, % at 18.7 µM | hit rate 0.16% among 350,000 | AID 588436, 2011; in the data active = activation mostly above about 9.7%, no sharp cut-off
SARS 3CLpro inh – SARS-CoV 3CLpro protease inhibitors, primary screen, biochemical, quenched FRET. Replicase polyprotein 1ab (Severe acute respiratory syndrome coronavirus), P0C6X7. recombinant SARS-CoV 3CLpro, quenched FRET peptide cleavage. inhibition, % at 6 µM. hit rate 0.14% among 290,000; in the data active = inhibition above about 12%
PrPC surface inh – inhibitors of human cell surface prion protein PrPC, primary screen, cell-based, TR-FRET; Major prion protein (Homo sapiens), P04156; TR-FRET read-out; inhibition, % at 13.8 µM; hit rate 0.43% among 370,000; AID 720596, 2013; in the data active = inhibition above about 24%
Mtb FBA inh conf – M. tuberculosis aldolase blockers, biochemical, fluorescence, strain H37Rv, confirmation | shares compounds with FBA Mtb inh | purified M. tuberculosis FBA, fluorescence read-out | inhibition, % at 1 µM | hit rate 78% among 5,600
GDH-TPI counter-2 – GDH-TPI coupling enzyme inhibitors, artefact control for M. tuberculosis FBA inhibitor project, biochemical, fluorescence, high throughput; shares compounds with FBA Mtb inh; GDH-TPI coupled enzyme counterscreen; inhibition, % at 1 µM; hit rate 81% among 5,600; in the data active = inhibition above about 10%
A number is an active result; – = inactive; · = no result shown; + = active, no number. Rule as the data show it, unless noted: active = inhibition above about 27%; inactive = the rest.

SMILES | FBA Mtb inh | GDH-TPI counter-1 | BH1578 lux ind | SARS 3CLpro inh | PrPC surface inh | Mtb FBA inh conf | GDH-TPI counter-2
CCOC(=O)C1CCCN(S(=O)(=O)c2cc3[nH]c(=O)c(=O)[nH]c3cc2C)C1 (stereo unspecified) | 47.5 | – | – | – | – | 83.3 | 58.2
CCOc1ccccc1-c1cc(C(=O)N/N=C/c2ccc3c(c2)OCO3)c2ccccc2n1 | 66 | – | – | – | – | + | +
Cc1ccsc1-c1nc(-c2ccccc2)c(-c2ccccc2)[nH]1 | 29.3 | – | – | – | – | 91.4 | 74.0
Oc1cccc(Nc2c3ccccc3nc3ccccc23)c1 | 65.2 | – | – | – | – | – | 17.8
C=CCOc1ccc2c(OC)c3ccoc3nc2c1OC | 87 | – | – | – | – | 40 | 28
COc1cc2sc(-c3ccc(S(C)(=O)=O)cc3)c(C#CCO)c2cc1OC | 54 | – | – | · | – | 112 | 87
Cc1c(C)c2ccc(OCC(=O)NC3CCN(Cc4ccccc4)CC3)cc2oc1=O | 39 | – | – | – | – | 50 | 39
COc1ccc(C(=O)N/N=C/c2ccc3cccc(OCc4ccccc4)c3n2)cc1 | 63.2 | – | – | – | – | – | 15.0
CC(C)(C)OC(=O)N[C@@H](C(=O)OC(C)(C)C)c1ccc(Br)cc1 | – | – | – | · | – | · | ·
CSCC[C@H](NC(=O)[C@@H]1Cc2ccccc2CN1)C(=O)NC[C@H]1CC[C@H](C(=O)O)CC1 | – | – | – | – | – | · | ·
O=C(O)C1CCN(C(=O)CSc2nnc(-c3ccccc3)o2)CC1 | 28 | – | – | · | – | 71 | 53
COc1c(Br)cc(Br)cc1/C=N/NC(=O)c1cccnc1 | – | – | – | – | – | · | ·
N#Cc1c(C(F)(F)F)cc(-c2cccs2)nc1SC(C(=O)O)c1ccccc1 (stereo unspecified) | – | – | – | – | – | · | ·
CC(C)NC(=O)c1cc(-c2cccs2)nc2ccccc12 | 71 | – | – | – | – | 145 | 113
COc1ccc(CC2=NCCc3cc(OC)c(OC)cc32)cc1OC | 93.6 | – | – | · | – | + | 157.1
Cc1ccc2nc(C(C)(C)C)c(Cc3cccc(F)c3)n2c1 | 36 | · | · | · | – | 200 | 172
COc1ccc2c(COC(=O)[C@H](C)NS(=O)(=O)c3ccccc3F)cc(=O)oc2c1 | 109 | – | – | · | – | + | 153
Cc1cc(=O)oc2c(C)c(OCC(=O)NCCCn3ccnc3)ccc12 | – | – | – | – | – | · | ·
N#C/C(=N\Nc1ccc(Cl)c(Cl)c1)C(=O)C1CC1 | 66 | – | – | – | – | – | –
Cc1[nH]nc(SCC(=O)NC2CCCC2)c1[N+](=O)[O-] | – | – | – | – | – | · | ·
O=c1c2cc3cc(Cl)ccc3nc2ncn1CCc1c[nH]c2ccccc12 | · | · | · | · | – | · | ·
CCOC(=O)c1ccc(-c2ccc(/C=N/NC(=O)c3cncc(Br)c3)o2)cc1 | – | – | – | – | – | · | ·
C=CCOC(=O)N[C@@H](c1cccc(OC)c1)[C@@H](C)/C=C/CC(=O)O | · | · | · | · | – | · | ·
Cc1ccc(-c2nc3ccccc3[nH]2)s1 | 58 | – | – | – | – | 68 | 63
Cc1ccc(COC(=O)c2nn(-c3ccccc3)nc2N)cc1 | 85.6 | – | – | – | – | – | –
SMILES | FBA Mtb inh | GDH-TPI counter-1 | BH1578 lux ind | SARS 3CLpro inh | PrPC surface inh | Mtb FBA inh conf | GDH-TPI counter-2
O=C(Nc1ccc(S(=O)(=O)N2CCOCC2)cc1)c1cc(S(=O)(=O)N2CCOCC2)ccc1Cl | – | – | – | – | – | · | ·
CC(C)(C)Nc1c2ccccc2nc2ccccc12 | 42.2 | – | – | – | – | 94.2 | 70.7
CC1(C)CC(=O)c2cnc(NC(=O)Cc3ccc(Cl)cc3)nc2C1 | – | – | – | – | – | · | ·
Cc1cc(OCC(=O)Nc2ccc(CN3CCOCC3)cc2)c2c(C)c(C)c(=O)oc2c1 | 71 | – | – | – | – | + | +
Cn1c2ccc(F)cc2c2ncn(Cc3ccccn3)c(=O)c21 | 27 | – | – | – | – | 47 | 41
C(=N\Nc1nc(-c2ccccc2)cs1)/c1cccs1 | – | – | – | – | – | · | ·
COc1ccc(C2=NN(CN3C(=O)C(=O)c4ccccc43)C(c3ccc(Br)cc3)C2)cc1 (stereo unspecified) | – | – | – | – | – | · | ·
O=C(Cn1c2ccccc2c(=O)c2ccccc21)Nc1cccc(F)c1 | 90.3 | – | – | – | – | 100.2 | 71.0
COc1ccc(C2Nc3ccccc3C(=O)N2NC(C)=O)c(OC)c1 (stereo unspecified) | 41 | – | – | – | – | 72 | 50
CCc1nc(-c2cc3ccc(C)cc3[nH]c2=O)no1 | 30.5 | – | – | – | – | 90.7 | 81.6
O=c1c2c(-c3ccccc3)csc2nc2c3ccccc3c(NCCN3CCOCC3)nn12 | 29 | – | – | – | – | 94 | 66
Cc1cccc(-n2cc(-c3ccccc3)[nH]c2=S)c1 | – | – | – | – | – | · | ·
Cc1ccc(-c2n[nH]c(=S)n2/N=C/C=C/c2ccccc2[N+](=O)[O-])cc1 | – | – | – | – | – | · | ·
Cc1ccc(-c2nc3ccc(C)cn3c2Cc2ccccn2)cc1 | · | · | · | · | – | · | ·
COc1ccccc1N/N=C/c1c(CO)cnc(C)c1O | – | – | – | – | – | · | ·
CCn1c2ccccc2c2cc(NC(=O)COC(=O)c3cc(F)ccc3C)ccc21 | · | · | · | · | – | · | ·
CCCCNc1c(-c2ccc(OC)c(SC(C)CC)c2)nc2ccc(C)cn12 (stereo unspecified) | 41 | – | – | · | – | 74 | 87
O=C(c1ccc(NC(=S)NCc2ccco2)cc1)N1CCCCC1 | – | – | – | – | – | · | ·
Cc1c(C)c2ccc(OCC(=O)N[C@@H](Cc3ccccc3)C(=O)O)cc2oc1=O | 77 | – | – | – | – | 95 | 81
O=C1OC/C(=C(/O)c2ccc(Cl)cc2)C1=O | – | – | – | – | – | · | ·
